Only some compounds are listed: those with a hit (about 10% of all), similar ones and a draw of the others.
HP1b binding inh: HTS for Inhibitors of HP1-beta Chromodomain Interactions with Methylated Histone Tails; Chromobox protein homolog 1 (Homo sapiens), P83916; AlphaScreen HP1-beta / biotin-H3K9me3 peptide binding; Potency, µM (titrated, usually from 114 µM), for the others: at the highest dose activity change, negative = inhibition, usual class: inhibitors; hit rate 0.56% among 390,000; AID 540317, 2011; further: potency means the concentration at half of the fitted maximal effect; nearly all actives have a fitted effect of over 70% in size
Target sequence (P83916 whole entry, looked up): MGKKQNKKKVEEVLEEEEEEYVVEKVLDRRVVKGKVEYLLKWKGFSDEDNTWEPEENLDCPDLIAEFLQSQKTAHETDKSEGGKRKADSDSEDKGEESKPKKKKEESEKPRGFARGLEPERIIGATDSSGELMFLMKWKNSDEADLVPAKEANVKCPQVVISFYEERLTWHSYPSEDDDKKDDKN
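HP1-beta protein (50 nM final) preincubated 30 min at room temperature with biotinylated H3(1-18)K9me3 peptide (50 nM) in PBS pH 7.4, 0.01% Tween-20, then compound added for 30 min. AlphaScreen streptavidin donor/nickel chelate acceptor beads (10 ug/mL final), 30 min dark, luminescence read.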
JMJD2A Tudor: qHTS Assay for Inhibitors of JMJD2A-Tudor Domain | AlphaScreen JMJD2A-Tudor / H3K4me3 peptide binding | Potency, µM (highest dose often 114 µM), for the others: at the highest dose activity change, negative = inhibition, most hits filed as inhibitors | hit rate 4.4% among 390,000 | AID 504339, 2011; further: potency means the concentration at half of the fitted maximal effect; on the % scale 0 is the no-effect control and ±100 the full control effect; nearly all actives have a fitted effect of over 50% in size
CtBP-E1A inh: qHTS Assay for Inhibitors of the CtBP/E1A Interaction. CtBP / adenovirus E1A interaction (AlphaScreen). AlphaScreen GST-E1A/His-CtBP binding, 1536-well; active compounds read low. activity change, % (test concentration not listed). hit rate 0.49% among 340,000; in the data active means activity change below about -65%; inconclusive means mostly about -30% to -63%; further: on the % scale 0 is the no-effect control and ±100 the full control effect
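Homogeneous bead-based format: GST-tagged E1A captured on glutathione donor beads, His-tagged CtBP on nickel acceptor beads; compounds precede bead addition by 2 h at 37 °C.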
Six1-Eya2 inh: qHTS Assay for Inhibitors of the Six1/Eya2 Interaction; Homeobox protein SIX1 (Homo sapiens) + Protein phosphatase EYA2 (Homo sapiens), …; AlphaScreen GST-Six1/His-Eya2 binding, biochemical; active compounds read low; activity change, % (no concentration beside the values); hit rate 0.56% among 360,000; AID 651725, 2012; in the data active means activity change below about -65%; inconclusive means mostly about -30% to -63%; further: on the % scale 0 is the no-effect control and ±100 the full control effect
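AlphaScreen luminescence read after one hour at 37 °C in darkness. Pin-transferred compounds met GST-Six1 and His-Eya2 protein (5X stock 250 nM/500 nM) plus glutathione donor and Ni-chelate acceptor beads (5X, 50 ug/mL).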
G9a inh: qHTS Assay for Inhibitors of Histone Lysine Methyltransferase G9a. Potency, µM (titrated, usually from 102 µM), for inactives: at the top dose activity, negative = inhibition, hits mostly inhibitors. G9a H3K9 monomethylation, AlphaScreen, 2 h. AID 504332, 2011. hit rate 8.8% among 350,000. Histone-lysine N-methyltransferase EHMT2 (Homo sapiens), Q96KQ7; further: potency means the concentration at half of the fitted maximal effect; on the % scale 0 is the no-effect control and ±100 the full control effect; nearly all actives have a fitted effect of over 75% in size
Target sequence (Q96KQ7 913-1193 limits assumed): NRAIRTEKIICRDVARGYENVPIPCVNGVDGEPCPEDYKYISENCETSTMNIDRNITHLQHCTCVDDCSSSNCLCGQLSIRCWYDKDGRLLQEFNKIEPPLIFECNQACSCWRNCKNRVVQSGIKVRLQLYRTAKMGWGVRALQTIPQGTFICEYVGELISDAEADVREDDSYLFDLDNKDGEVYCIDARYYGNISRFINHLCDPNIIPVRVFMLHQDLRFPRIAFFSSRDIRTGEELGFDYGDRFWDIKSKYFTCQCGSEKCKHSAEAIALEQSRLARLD
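AlphaScreen detection with an anti-monomethyl H3K9 antibody quantified product after a 2 h room-temperature reaction containing 500 nM biotinylated H3K9 peptide, 20 µM SAM and 20 nM enzyme, which had been preincubated 15 min with compound.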
BAZ2B block: qHTS Assay for Inhibitors of BAZ2B | hit rate 4.4% among 360,000 | Potency, µM (top dose mostly 114 µM), for the others: at the top dose activity change, negative = inhibition, usual class: inhibitors | Bromodomain adjacent to zinc finger domain protein 2B (Homo sapiens), Q9UIF8 | AID 504333, 2011 | AlphaScreen BAZ2B-H3K14Ac peptide displacement; further: potency means the concentration at half of the fitted maximal effect; on the % scale 0 is the no-effect control and ±100 the full control effect; nearly all actives have a fitted effect of over 60% in size
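In this displacement format the biotinylated H3(5-23) peptide acetylated at Lys14 serves as ligand at 50 nM, with BAZ2B at 50 nM in PBS pH 7.4 containing 0.01% Tween-20. Donor and acceptor beads are 10 ug/mL final.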
Starred values were filed as active, the others as inactive; ? = inconclusive; nt = not tested or not shown; ! = not active in a repeat; [ ] = dose if it differs, or a comment. Unless noted, the call rests on the fitted dose curve; in most records, active means well fitted inhibition curve with a large enough effect; inconclusive means small, poorly fitted or top-dose-only effect; inactive means no such curve, though single readings can be large or run the other way.

SMILES	HP1b binding inh	JMJD2A Tudor	CtBP-E1A inh	Six1-Eya2 inh	G9a inh	BAZ2B block
COc1cccc(C2c3[nH]c4ccccc4c3CCN2Cc2cccn2-c2ncccn2)c1 (configuration not stated)	?	?	-20.3	-29.7	39.8µM*	?
CCC(C)(C)NC(=O)C1CCC(CNS(=O)(=O)c2ccc3c(c2)CC(C)N3C(C)=O)CC1 (configuration not stated)	15.4%	-17.6%	nt	nt	5.3%[59 µM]	-17.9%
COc1ccc(CNC(=O)CNC(C)c2ccc(F)cc2)cc1 (configuration not stated)	44.7µM*	20µM*	1.3	19.9	13.5%	56.2µM*
Cc1ccc(NCc2cccn2-c2nnc(N3CCC(C(=O)NCc4ccc(F)cc4)CC3)s2)cc1	-6.6%	?	nt	nt	-6.7%[59 µM]	-8.7%
COc1ccc(-c2noc(-c3ccc(NCc4ccc(C)cc4)c([N+](=O)[O-])c3)n2)cc1OC	14.7%	-13.9%	nt	nt	-6.4%[59 µM]	-1.1%
COc1ccc(Cn2c(=O)sc3ccccc32)cc1	68.5%	22.5%	14.5	22.5	23.9%[59 µM]	70.6%
Cc1cc(O)c(C(c2cccc(F)c2)N2CCN(c3ccccc3)CC2)c(=O)n1Cc1ccco1 (configuration not stated)	14.6%[57 µM]	?	nt	nt	?	-38.6%
CCOc1ccc2nc(N(CCCN(C)C)C(=O)c3ccc4c(c3)CCCC4)sc2c1	-4.0%	?	-23.6	-12.7	44.7µM*	?
Cc1cc(C(=O)C(C)OC(=O)C2=NNC(=O)CC2)c(C)n1-c1ccc(OC(F)F)cc1 (configuration not stated)	-24.9%	?	-1.3	0.0	-33.2%[59 µM]	?
Cc1ccc(S(=O)(=O)N2CCCCC2)cc1NC(=O)CNc1ccc(C(F)(F)F)cc1	7.3%	-26.6%	-1.1	4.5	56.2µM*	6.7%
COC(=O)c1ccc(COc2ccccc2/C=C(\C#N)C(=O)Nc2ccc(C)cc2)cc1	15.3%	-12.3%	0.5	-0.1	1.9%[59 µM]	-22.5%
COc1ccc(NC(=O)C(Cc2ccccc2)n2cccc2)c(OC)c1 (configuration not stated)	-4.4%[57 µM]	-26.3%	nt	-21.7	?	35.5µM*!
CCc1ccc(-c2cc(C)no2)cc1S(=O)(=O)Nc1ccc(Cl)cc1	7.8%	-21.4%	nt	nt	11.5%[59 µM]	7.2%
Oc1ccc(C(=S)N2CCN(Cc3ccccc3)CC2)cc1	?	?	nt	-9.7	2.24µM*	-24.8%
CCOc1c(Cl)cc(CNc2nnnn2C)cc1OC	18.1%	-10.3%	4.5	5.9	13.0%	9.3%
CN(Cc1ccco1)c1ncnc2ccc(-c3cccc(NS(C)(=O)=O)c3)cc12	nt	nt	nt	nt	5.5%[0.501 µM]	nt
O=C(CSc1nnc(-c2ccc(F)cc2)o1)N1CCCc2ccccc21	5.4%	-4.8%	nt	nt	10µM*	-7.5%
COc1ccc(NC(=S)Nc2ccccc2)cn1	10.5%	14.7%	3.1	2.2	23.4%[59 µM]	4.7%
O=C(CN1C(=O)/C(=C2/SC(=S)N(CCS(=O)(=O)O)C2=O)c2ccccc21)Nc1cccc(C(F)(F)F)c1	10µM*	12.6µM*	-8.5	?	nt	nt
Cc1nn(-c2nnc(NCc3ccccc3)nn2)c(C)c1Br	?	50.1µM*	-7.5	-8.2	12.6µM*	35.5µM*
CC1CN(c2oc(COc3ccc(Cl)cc3Cl)nc2C#N)CC(C)O1 (configuration not stated)	-49.2%	?	?	?	?	35.5µM*
CCc1ccc(NC(=O)C2CCN(C(=O)N3CC(CC)Oc4ccccc43)CC2)cc1 (configuration not stated)	11.3%	?	nt	nt	?	?
Cc1cccc(-c2c3c(=O)n(C)c(=O)n(C)c3cn2CC2CCCO2)c1 (configuration not stated)	33.9%	-10.4%	3.3	3.9	39.8µM*	-13.4%
COc1ccc(CCNC(=O)C2CCCN(S(=O)(=O)c3ccc4c(c3)oc(=O)n4C)C2)cc1OC (configuration not stated)	42.1%	-17.5%	nt	nt	-3.2%[59 µM]	-8.4%
O=C(N/N=C/c1cc(Br)c(O)c(Br)c1)c1cc2c(ccc3ccccc32)o1	?	79.4µM*	-12.9	?	?	39.8µM*
